The values that follow come from PubChem BioAssay (NCATS).

Structures are written as SMILES. Values joined by “and” are separate entries in the source; they are usually repeats but may differ in a detail not shown here. Equal entries are not always repeated. Values without a mark were called inactive. Inconclusive results are not listed. Entries that show only a call come without a potency. Active and inactive are the calls of the source. Unless noted, the call rests on the fitted dose curve; in most records, active means well fitted curve in the direction sought with a large enough effect; inconclusive means small, poorly fitted or top-dose-only effect, or another doubt; inactive means no such curve, though single readings can be large; an effect the other way counts as inactive or inconclusive.

Experiment [1] has as its target Guanine nucleotide-binding protein G(i) subunit alpha-1 (Homo sapiens) (UniProt P63096). Nature of the experiment: qHTS Assay for Inhibitors of RGS12 GoLoco Motif Activity (Green Fluorophore) (AID 879).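 Further: negative values mean loss of peptide binding seen as reduced polarization.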 The procedure, abridged: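 Fluorescence polarization assay: 50 nM Gαi1 with 10 nM FITC-labeled RGS12 GoLoco peptide in 10 mM Tris pH 7.5, 150 mM NaCl, 0.1 mM GDP, 0.05% NP40, 10 min at room temperature with compound.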
Background: Quantitative high-throughput screening tests each substance at several concentrations.

In experiment [2] the target is Cytochrome P450 2C9 (Homo sapiens) (UniProt P11712). The experiment in a line: qHTS Assay for Inhibitors and Substrates of Cytochrome P450 2C9 (AID 883). Further: nearly all actives have a fitted effect of over 60% in size. Further: potency means the concentration at half of the fitted maximal effect. The essentials: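 Luminescent read-out of deoxyluciferin hydroxylation, normalized to 57uM sulphaphenazole (AC100). Reaction: 10nM enzyme, 100uM Luciferin-H (equal to KM), 25mM KPO4, 10 min compound preincubation, then 60 min with NADPH regeneration, both at 37C.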
Sequence of Cytochrome P450 2C9 (Homo sapiens) (P11712 whole entry, looked up): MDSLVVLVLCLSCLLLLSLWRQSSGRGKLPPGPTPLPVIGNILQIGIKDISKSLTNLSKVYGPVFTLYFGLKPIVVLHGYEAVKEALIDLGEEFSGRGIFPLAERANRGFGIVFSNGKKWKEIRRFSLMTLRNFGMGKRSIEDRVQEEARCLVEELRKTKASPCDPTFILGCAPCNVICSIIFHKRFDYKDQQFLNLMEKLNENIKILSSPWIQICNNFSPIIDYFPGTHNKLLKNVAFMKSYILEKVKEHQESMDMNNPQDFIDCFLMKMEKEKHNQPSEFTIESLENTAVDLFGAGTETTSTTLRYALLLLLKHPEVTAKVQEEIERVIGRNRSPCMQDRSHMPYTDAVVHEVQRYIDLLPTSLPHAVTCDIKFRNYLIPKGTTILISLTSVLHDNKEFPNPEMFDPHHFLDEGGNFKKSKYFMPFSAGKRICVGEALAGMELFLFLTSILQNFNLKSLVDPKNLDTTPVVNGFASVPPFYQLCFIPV

For experiment [3], the target named is Cytochrome P450 2D6 (Homo sapiens) (UniProt P10635). The experiment in a line: qHTS Assay for Inhibitors and Substrates of Cytochrome P450 2D6 (AID 891). Further: nearly all actives have a fitted effect of over 60% in size. Further: potency means the concentration at half of the fitted maximal effect. The procedure, abridged: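 Human CYP2D6 (5 nM) with 30 uM Luciferin-ME EGE (at Km) in 100 mM KPO4, compound preincubated 10 min, then NADPH regeneration system for 60 min at room temperature. Luciferin read by luminescence; normalized to 1.43 uM quinidine.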
Sequence of Cytochrome P450 2D6 (Homo sapiens) (P10635 whole entry, looked up): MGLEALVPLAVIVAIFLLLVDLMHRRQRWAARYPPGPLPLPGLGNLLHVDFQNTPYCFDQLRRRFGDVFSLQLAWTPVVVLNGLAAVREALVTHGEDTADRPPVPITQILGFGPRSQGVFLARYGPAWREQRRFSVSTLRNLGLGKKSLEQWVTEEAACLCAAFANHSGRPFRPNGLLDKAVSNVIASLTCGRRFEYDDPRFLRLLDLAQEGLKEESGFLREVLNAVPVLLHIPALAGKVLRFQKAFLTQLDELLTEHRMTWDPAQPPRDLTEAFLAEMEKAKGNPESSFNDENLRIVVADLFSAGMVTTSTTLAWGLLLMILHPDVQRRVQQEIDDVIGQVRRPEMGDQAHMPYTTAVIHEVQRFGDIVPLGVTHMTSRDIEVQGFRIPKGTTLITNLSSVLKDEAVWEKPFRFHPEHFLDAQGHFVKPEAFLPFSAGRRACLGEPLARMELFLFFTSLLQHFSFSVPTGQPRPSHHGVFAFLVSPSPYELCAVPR

Experiment [4] has as its target Cytochrome P450 2C19 (Homo sapiens) (UniProt P33261). The experiment in a line: qHTS Assay for Inhibitors and Substrates of Cytochrome P450 2C19 (AID 899). Further: nearly all actives have a fitted effect of over 60% in size. Further: potency means the concentration at half of the fitted maximal effect. The essentials:
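Luminescence readout of luciferin formed from 10uM Luciferin-H EGE (KM level) by 5 nM CYP2C19 in 50mM KPO4. 60 min NADPH-driven reaction at 37C after 10 min compound preincubation; data scaled to 57uM ketoconazole inhibition.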

Experiment [5] is described as follows: qHTS Assay for Identification of Small Molecule Agonists for Thrombopoietin (TPO) Signaling Pathway (AID 917). The essentials:
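Murine Ba/F3 cells expressing human TPO receptor and GPIIb-promoter luciferase, IL-3-starved overnight, given compound plus TPO at 26 pM (EC50). After 24 h at 37 C, 5% CO2, luminescence read.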

A short description of experiment [6]: qHTS Assay for Identification of Small Molecule Agonists for Hypoxia Response Element Signaling Pathway (AID 914; active means well fitted activation curve with a large enough effect in the signal ratio, with a control signal flat, not every such curve was filed as active; the % refers to the signal ratio). The note with it: ME-180 (cervical carcinoma) HRE-bla reporter, beta-lactamase ratio, CoCl2, 17 h; active compounds read high. The procedure, abridged: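 Cells were plated overnight, pin-dosed with compound in a titration series, co-stimulated with EC50 CoCl2 and incubated 17 hours at 37 degrees Celsius. CCF4 substrate was then loaded, and AC50 values came from the 460nm/530nm ratio.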

The target of experiment [7] is Cytochrome P450 3A4 (Homo sapiens) (UniProt P08684). The experiment in a line: qHTS Assay for Activators of Cytochrome P450 3A4 (AID 885). Further: nearly all actives have a fitted effect of over 65% in size. The essentials: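 20nM CYP3A4 + 25uM Luciferin-PPXE (=KM), 200mM KPO4; cpd 10 min RT; NADPH regen, 60 min RT; stop w/ detection buffer, 20 min; luminescence. Normalized to 57 uM ketoconazole.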
Sequence of Cytochrome P450 3A4 (Homo sapiens) (P08684 whole entry, looked up): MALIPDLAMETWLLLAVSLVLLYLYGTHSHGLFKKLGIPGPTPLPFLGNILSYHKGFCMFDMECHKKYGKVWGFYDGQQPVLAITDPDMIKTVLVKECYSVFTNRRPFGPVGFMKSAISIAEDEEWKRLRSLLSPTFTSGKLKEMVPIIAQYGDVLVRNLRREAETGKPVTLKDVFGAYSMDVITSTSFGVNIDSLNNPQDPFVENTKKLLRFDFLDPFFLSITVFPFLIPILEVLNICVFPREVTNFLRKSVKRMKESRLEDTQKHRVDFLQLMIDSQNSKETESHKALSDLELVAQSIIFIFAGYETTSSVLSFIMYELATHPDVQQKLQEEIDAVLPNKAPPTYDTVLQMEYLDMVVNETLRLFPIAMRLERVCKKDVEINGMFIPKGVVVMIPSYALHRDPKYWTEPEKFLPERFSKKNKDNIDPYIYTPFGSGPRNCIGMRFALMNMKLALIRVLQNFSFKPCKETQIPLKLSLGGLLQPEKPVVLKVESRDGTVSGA
Experiment [8] can be described thus: qHTS Assay for Identification of Small Molecule Antagonists for NFkB Signaling Pathway (AID 895; active means well fitted inhibition curve with a large enough effect in the signal ratio, with a control signal flat, not every such curve was filed as active; the % refers to the signal ratio). The procedure, abridged: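 Beta-lactamase reporter read-out (460 and 530 nm emission ratio, 405 nm excitation, 2 hrs substrate loading RT) after 5 hr stimulation with 10 pM TNF alpha in compound-treated NFkB-bla ME-180 cells in low-serum medium.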
The target of experiment [9] is Cytochrome P450 3A4 (Homo sapiens) (UniProt P08684). The experiment in a line: qHTS Assay for Inhibitors and Substrates of Cytochrome P450 3A4 (AID 884). Further: nearly all actives have a fitted effect of over 50% in size. Further: potency means the concentration at half of the fitted maximal effect. The essentials: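 20 nM human CYP3A4 with 25 uM Luciferin-PPXE (at KM) in 200 mM KPO4, preincubated 10 min with compound; NADPH regeneration started a 60 min RT reaction. Luciferin detected by luminescence, normalized to 57 uM ketoconazole as full inhibition.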

A short description of experiment [10]: Confirmation and Secondary Assay for Modulators of Hemoglobin Beta Chain Splicing at IVS2 654 locus (AID 910).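 Further: HeLa cells stably carrying EGFP split by mutant beta-globin IVS2-654 intron; per-well total GFP intensity by laser scanning cytometry after 2-day treatment.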 The essentials:
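Readout: per-well total peak green fluorescence (488 nm ex, 500–520 nm em) from objects 5–250 µm, reflecting correct splicing of an EGFP-654 reporter. Compounds were applied for 2 days at 37 °C to overnight-plated HeLa EGFP-654 cells; controls were DMSO and 500 nM IVS2-654 PNA.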

Experiment [11] is described as follows: qHTS Assay for Identification of Small Molecule Antagonists for Thrombopoietin (TPO) Signaling Pathway (AID 918). Further: potency means the concentration at half of the fitted maximal effect; nearly all actives have a fitted effect of over 60% in size. As to conditions: TPO-dependent cell signaling reporter, antagonist mode. The procedure, abridged: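 First, Ba/F3 reporter cells expressing human TPO receptor were held overnight without IL-3. Next, compound and 26 pM TPO were added. After 24 hrs incubation at 37 C, luciferase luminescence under the Glycoprotein IIb promoter was recorded.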

Sequence of Guanine nucleotide-binding protein G(i) subunit alpha-1 (Homo sapiens) (P63096 whole entry, looked up): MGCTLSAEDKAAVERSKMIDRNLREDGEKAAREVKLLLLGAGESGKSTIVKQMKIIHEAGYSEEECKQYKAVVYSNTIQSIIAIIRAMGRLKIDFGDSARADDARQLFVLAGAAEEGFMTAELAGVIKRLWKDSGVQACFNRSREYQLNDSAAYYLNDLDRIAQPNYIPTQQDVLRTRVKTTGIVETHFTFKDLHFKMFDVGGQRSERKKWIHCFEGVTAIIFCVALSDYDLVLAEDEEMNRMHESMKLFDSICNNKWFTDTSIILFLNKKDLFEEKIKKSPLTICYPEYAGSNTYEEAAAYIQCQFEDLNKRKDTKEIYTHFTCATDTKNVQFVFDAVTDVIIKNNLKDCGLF
Sequence of Cytochrome P450 2C19 (Homo sapiens) (P33261 whole entry, looked up): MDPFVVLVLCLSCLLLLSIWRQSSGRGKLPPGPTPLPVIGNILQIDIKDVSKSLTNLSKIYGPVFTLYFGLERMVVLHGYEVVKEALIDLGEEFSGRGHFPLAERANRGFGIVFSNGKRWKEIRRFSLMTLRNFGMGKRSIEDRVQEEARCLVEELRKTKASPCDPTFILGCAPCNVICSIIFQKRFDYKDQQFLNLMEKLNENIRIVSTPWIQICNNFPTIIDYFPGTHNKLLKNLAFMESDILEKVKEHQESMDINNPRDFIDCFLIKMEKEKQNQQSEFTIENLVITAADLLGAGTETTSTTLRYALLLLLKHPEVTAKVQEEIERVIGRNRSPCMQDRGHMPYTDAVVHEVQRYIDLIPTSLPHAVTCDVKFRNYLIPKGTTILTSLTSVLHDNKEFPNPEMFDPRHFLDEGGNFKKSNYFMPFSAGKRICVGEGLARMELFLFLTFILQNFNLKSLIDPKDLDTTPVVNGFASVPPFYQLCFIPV

`O=C(O)c1cc([N+](=O)[O-])ccc1NCCCc1ccccc1`: the compound was called inactive in [1]. Moreover, the Potency in experiment [2] is 7.94 µM (active) and 501 nM (active). The Potency result in experiment [3] and in experiment [4] was “inactive” in each case.
As for `NO`, in [1], the compound was classed as inactive. In addition, in experiment [5], the Potency result is “inactive”.
Consider `NCCCCCCCCCCN`, for which the call in experiment [1] was inactive. For the same compound, the Potency result in experiment [5] was “inactive”.
On to `N[C@H](CCCP(=O)(O)O)C(=O)O`, for which the result in experiment [1] was inactive. The Potency entry in [2], in [3], in [4] and in [5] was “inactive” in each case.
`c1ccc(-c2ccccn2)nc1`: the outcome in [1] was inactive. In experiment [5], the Potency entry was “inactive”.
On to `O=c1[nH]c2cc(C(F)(F)F)ccc2n1-c1cc(C(F)(F)F)ccc1O`, for which, in experiment [1], the compound was called inactive. For the same compound, the Potency entry in experiment [5] was “inactive”.
Take `C=C[C@@H]1CN2CC[C@@H]1C[C@H]2[C@H](O)c1ccnc2ccc(OC)cc12`: in [2], the Potency entry is “inactive”.
In the case of `CN1[C@@H]2CC[C@H]1CC(OC(c1ccccc1)c1ccccc1)C2` (stereo partly drawn), the compound was called inactive in experiment [1]. In addition, in experiment [3], the Potency was 2 µM (active) and 1.26 µM (active). Further, in experiment [6], the activation is 14.9% and 19%. Also, the Potency entry in [5] was “inactive”.
Consider `CNCC[C@H](Oc1ccc(C(F)(F)F)cc1)c1ccccc1`, for which the result in experiment [2] was inactive.
In the case of `CC(C)Cc1ccc([C@H](C)C(=O)O)cc1`, the outcome in experiment [1] was inactive. The Potency entry in experiment [3] and in experiment [5] was “inactive” throughout.
With `COc1ccccc1CNCCCCCCNCCCCCCCCNCCCCCCNCc1ccccc1OC`, the compound was called inactive in experiment [1]. Besides, the Potency entry in [7] and in experiment [8] was “inactive” throughout.
Consider `O=C(O)[C@@H]1C[C@@H](C(=O)O)N1`, for which the Potency result in experiment [9], in [8] and in experiment [5] was “inactive” each time.
As to `CCCCN1CCC(n2c(=O)[nH]c3ccccc32)CC1`, the Potency result in experiment [2], in experiment [8] and in experiment [5] was “inactive” each time. Further, the Potency in experiment [3] was 3.16 µM (active).
As to `O=C(O)c1ccccc1Nc1cccc(C(F)(F)F)c1`, the Potency entry in experiment [9] was “inactive”. The compound was classed as inactive in experiment [10].
Take `NCCNC(=O)c1ncsc1-c1cccc(F)c1`: the Potency result in experiment [7] is “inactive”.
`COc1cccc(C(=O)NCCN2CCN(c3ccc(Cl)cc3)CC2)c1`: the Potency result in [7], in experiment [8] and in experiment [5] was “inactive” each time.
Take `Brc1c(Br)c(Br)c2n[nH]nc2c1Br`: the Potency in experiment [9] was 2.51 µM (active). Also, the Potency entry in [7] is “inactive”.
Turning to `N=c1ccn2c(n1)O[C@H]1[C@H](O)[C@@H](CO)O[C@H]12`, the Potency entry in [2], in experiment [3] and in experiment [4] was “inactive” in each case.
Consider `CC(C(=O)O)c1ccc2c(c1)[nH]c1ccc(Cl)cc12` (stereo not drawn), for which the Potency result in [9] was “inactive”. Also, in [10], the compound was called inactive.
As to `O=C(OCc1ccccc1)c1ccccc1`, the Potency entry in experiment [9] is “inactive”. For the same compound, the compound was called inactive in experiment [10].
`O=C1C(SCCO)=C(SCCO)C(=O)c2ccccc21`: the Potency is 12.6 µM (active) and 5.01 µM (active) in experiment [2]; 7.94 µM (active) in [3]; 501 nM (active) and 79.4 nM (active) in [4]; 1.26 µM (active) in [11]. Further, the Potency entry in [7] is “inactive”.
As to `Clc1ccccc1-c1nc(-c2ccncc2)no1`, the activity change, positive = activation in experiment [7] was -40.1% [at 11.4 µM]. The Potency in experiment [4] was 63.1 nM (active).
